# Laboratory results published in PubChem BioAssay (EPA / NIEHS).
# Records with an inconclusive call do not appear. Active and inactive are the calls of the source. The calls were made as follows, unless noted: active = hit-call score of the fitted dose curve at least 0.9, where 1 is the maximum; inconclusive = response in the unintended direction; inactive = score below 0.9.
# Columns and labels:
# [1] = molecular target: Nucleoli Translocation, AR (gene 367) (UniProt P10275); assay: UPITT_HCI_U2OS_AR_TIF2_Nucleoli_Antagonist: University of Pittsburgh U2OS Androgen Receptor-Transcriptional Intermediary Factor 2 (AR-TIF2) Antagonism High Content Imaging Assay for Nucleoli Translocation (AID 2283997)
# Sequence of Nucleoli Translocation, AR (gene 367) (P10275 whole entry, looked up): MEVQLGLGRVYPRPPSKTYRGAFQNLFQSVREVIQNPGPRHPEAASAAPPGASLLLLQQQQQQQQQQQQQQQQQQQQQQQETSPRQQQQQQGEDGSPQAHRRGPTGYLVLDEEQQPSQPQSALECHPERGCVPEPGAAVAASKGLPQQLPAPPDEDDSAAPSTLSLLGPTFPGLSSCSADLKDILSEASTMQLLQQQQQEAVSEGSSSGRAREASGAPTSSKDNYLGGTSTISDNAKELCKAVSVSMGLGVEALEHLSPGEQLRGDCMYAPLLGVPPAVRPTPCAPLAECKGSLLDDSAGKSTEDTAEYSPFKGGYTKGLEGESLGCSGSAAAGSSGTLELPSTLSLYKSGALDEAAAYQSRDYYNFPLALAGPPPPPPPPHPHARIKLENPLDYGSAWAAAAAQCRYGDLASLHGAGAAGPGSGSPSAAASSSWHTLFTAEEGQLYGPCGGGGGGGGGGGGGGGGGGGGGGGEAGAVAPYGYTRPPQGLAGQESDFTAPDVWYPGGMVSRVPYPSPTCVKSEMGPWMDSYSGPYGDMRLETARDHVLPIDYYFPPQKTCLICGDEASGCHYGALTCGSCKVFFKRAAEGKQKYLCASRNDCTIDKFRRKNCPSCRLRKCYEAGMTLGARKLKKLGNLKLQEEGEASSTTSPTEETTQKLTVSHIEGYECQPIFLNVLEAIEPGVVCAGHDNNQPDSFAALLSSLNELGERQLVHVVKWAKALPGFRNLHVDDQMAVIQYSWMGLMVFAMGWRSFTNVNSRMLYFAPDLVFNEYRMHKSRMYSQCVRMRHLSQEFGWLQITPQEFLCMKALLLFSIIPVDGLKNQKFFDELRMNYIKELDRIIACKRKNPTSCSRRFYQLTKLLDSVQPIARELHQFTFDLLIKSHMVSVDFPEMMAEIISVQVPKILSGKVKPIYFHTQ
# Summary of the method: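 An antagonist-mode imaging screen: engineered U2OS (AR-RFP, TIF2-GFP) exposed to 20 uM compound, 0.2% DMSO. Activity reflects nucleolar red fluorescence change relative to DHT baseline.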
# [2] = molecular target: Ratio of Nucleoli Translocation and Cytoplasm, AR (gene 367) (UniProt P10275); assay: UPITT_HCI_U2OS_AR_TIF2_Nucleoli_Cytoplasm_Ratio_Antagonist: University of Pittsburgh U2OS Androgen Receptor-Transcriptional Intermediary Factor 2 (AR-TIF2) Antagonism High Content Imaging Assay for Ratio of Nucleoli Translocation and Cytoplasm (AID 2283999);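 also: antagonists lower the DHT-driven ratio of nucleolar to cytoplasmic red signal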
# Sequence of Ratio of Nucleoli Translocation and Cytoplasm, AR (gene 367) (P10275 whole entry, looked up): as above
# Summary of the method: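 Read-out is the ratio of nucleolar to cytoplasmic AR-RFP fluorescence, imaged by high-content microscopy in U2OS cells coexpressing TIF2-GFP. Single-point 20 uM screen, triplicate confirmation, then 0.195–50 uM dose response; activity referenced to DHT baseline.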
# [3] = molecular target: Ratio of Nucleoli Translocation and Cytoplasm, AR (gene 367) (UniProt P10275); assay: UPITT_HCI_U2OS_AR_TIF2_Nucleoli_Cytoplasm_Ratio_Agonist: University of Pittsburgh U2OS Androgen Receptor-Transcriptional Intermediary Factor 2 (AR-TIF2) Agonism High Content Imaging Assay for Ratio of Nucleoli Translocation and Cytoplasm (AID 2284000);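 also: hits raise the red nucleolar to cytoplasm ratio above vehicle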
# Summary of the method: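 Primary screen at 20 uM final (0.2% DMSO), then triplicate confirmation and dose-response from 0.195 to 50 uM final (0.5% DMSO). Cells: U2OS with AR-RFP and TIF2-GFP. Endpoint is the nucleoli/cytoplasm red-fluorescence ratio, gain-of-signal vs DMSO.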
# [4] = CCTE_Harrill_HTTr_Viability_MCF7: CCTE's 6-hour Cell Viability Assessment for the High-Throughput Transcriptomics (HTTr) Platform, in MCF-7 cells cultured in DMEM + 10% fetal bovine serum, Harrill Lab (AID 2284010; active = hit-call score of the fitted dose curve at least 0.9, where 1 is the maximum; inactive = score below 0.9)
# Summary of the method: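 PI exclusion, high-content imaging; 8-pt dilution series, 6 h exposure; bidirectional fit vs DMSO (neg. ctrl/baseline); gain of signal = loss of membrane integrity.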
# [5] = CCTE_Harrill_HTTr_Apoptosis_MCF7: CCTE's 6-hour Apoptosis Assessment for the High-Throughput Transcriptomics (HTTr) Platform, in MCF-7 cells cultured in DMEM + 10% fetal bovine serum, Harrill Lab (AID 2284011; active = hit-call score of the fitted dose curve at least 0.9, where 1 is the maximum; inactive = score below 0.9)
# Summary of the method: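 Cells are dosed with test chemicals at eight concentrations and imaged 6 hours later for caspase-3/7 activity using a green fluorogenic detection reagent. Activity is fitted in both directions against DMSO controls.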
# [6] = molecular target: PGR (gene 5241) (UniProt P06401); assay: TOX21_PR_BLA_Followup_Agonist_ratio: Tox21 HEK293 Progesterone Receptor (PR) Agonism Beta-lactamase Follow-Up Assay, Ratio (AID 2283933)
# Sequence of PGR (gene 5241) (P06401 whole entry, looked up, the tested form may be a part): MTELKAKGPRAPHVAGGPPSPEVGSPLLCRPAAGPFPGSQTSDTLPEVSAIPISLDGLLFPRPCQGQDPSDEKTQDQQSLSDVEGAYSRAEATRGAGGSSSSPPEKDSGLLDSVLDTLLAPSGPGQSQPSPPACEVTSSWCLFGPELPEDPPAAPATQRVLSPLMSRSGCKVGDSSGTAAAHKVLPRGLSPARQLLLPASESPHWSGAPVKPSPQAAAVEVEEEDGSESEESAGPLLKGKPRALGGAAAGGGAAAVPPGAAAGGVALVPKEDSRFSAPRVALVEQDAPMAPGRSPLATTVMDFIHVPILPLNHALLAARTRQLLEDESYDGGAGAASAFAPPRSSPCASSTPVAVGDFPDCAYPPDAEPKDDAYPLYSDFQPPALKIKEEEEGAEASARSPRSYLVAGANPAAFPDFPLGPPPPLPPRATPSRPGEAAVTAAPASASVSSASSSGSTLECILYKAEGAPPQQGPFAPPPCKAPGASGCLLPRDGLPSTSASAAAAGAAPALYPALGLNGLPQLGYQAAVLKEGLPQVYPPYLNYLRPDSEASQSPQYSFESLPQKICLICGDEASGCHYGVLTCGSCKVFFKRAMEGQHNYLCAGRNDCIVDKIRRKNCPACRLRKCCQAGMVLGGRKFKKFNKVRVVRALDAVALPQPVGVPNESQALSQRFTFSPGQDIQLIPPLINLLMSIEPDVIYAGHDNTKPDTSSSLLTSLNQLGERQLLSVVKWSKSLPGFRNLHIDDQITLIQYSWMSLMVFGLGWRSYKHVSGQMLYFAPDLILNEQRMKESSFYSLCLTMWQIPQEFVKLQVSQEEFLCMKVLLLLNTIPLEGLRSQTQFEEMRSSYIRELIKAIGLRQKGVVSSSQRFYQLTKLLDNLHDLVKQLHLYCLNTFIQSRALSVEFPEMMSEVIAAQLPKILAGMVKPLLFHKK
# Summary of the method: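 Read-out: ratio of cleaved (ch2) to uncleaved (ch1) beta-lactamase substrate fluorescence, gain-of-signal relative to DMSO baseline. Cells: PR-UAS-bla HEK293T, 2% charcoal-stripped FBS; compound exposure 16 hr, 37C; substrate 2 hr, RT.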
# [7] = molecular target: PGR (gene 5241) (UniProt P06401); assay: TOX21_PR_BLA_Followup_Antagonist_ratio: Tox21 HEK293 Progesterone Receptor (PR) Antagonism Beta-lactamase Follow-Up Assay, Ratio (AID 2283934)
# Summary of the method: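 Read-out: blue/green beta-lactamase FRET ratio (cleaved ch2 over uncleaved ch1), fitted relative to DMSO baseline. Cells: PR-UAS-bla HEK293T, GAL4-UAS reporter, stimulated with 1 nM R5020 final; 16 hr compound exposure, 37C.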
# [8] = TOX21_PR_BLA_Followup_Agonist_viability: Viability Assessment in the Tox21 HEK293 Progesterone Receptor (PR) Agonism Beta-lactamase Follow-Up Assay (AID 2283935);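 also: signal loss means lower viability so actives are cytotoxic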
# Summary of the method: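 Luminescent ATP quantitation (CellTiter-Glo, 30 min, room temperature) in the same wells as the beta-lactamase read, on PR-UAS-bla HEK293T cells exposed to compound for 16 hr at 37C in 2% charcoal-stripped serum.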
# [9] = TOX21_PR_BLA_Followup_Antagonist_viability: Viability Assessment in the Tox21 HEK293 Progesterone Receptor (PR) Antagonism Beta-lactamase Follow-Up Assay (AID 2283936);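 also: cells exposed to compound with R5020 agonist for 16 h; hits lower the luminescence signal meaning cytotoxicity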
# Summary of the method: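 PR-UAS-bla HEK293T cells in medium with 2% charcoal-stripped FBS were treated with compounds plus R5020 for 16 hr at 37C. After the beta-lactamase read, CellTiter-Glo was added to the same wells and luminescence read after 30 min at room temperature.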
# [10] = molecular target: PGR (gene 5241) (UniProt P06401); assay: TOX21_PR_LUC_Followup_Agonist: Tox21 HEK293 Progesterone Receptor (PR) Agonism Luciferase Follow-Up Assay (AID 2283937; active = hit-call score of the fitted dose curve at least 0.9, where 1 is the maximum; inactive = score below 0.9)
# Summary of the method: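 Luminescence read-out (ONE-Glo, 30 min at room temperature) of PR-driven luciferase in HEK293-PR-A-luc cells after 16 h compound exposure at 37C; gain of signal fitted relative to DMSO baseline.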
# [11] = molecular target: PGR (gene 5241) (UniProt P06401); assay: TOX21_PR_LUC_Followup_Antagonist: Tox21 HEK293 Progesterone Receptor (PR) Antagonism Luciferase Follow-Up Assay (AID 2283938);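 also: curve fitted upward as signal gain over DMSO baseline despite antagonist label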
# Summary of the method: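 A follow-up to the PR bla screen using HEK293-PR-A-luc cells, multiplexed with cell viability to flag cytotoxicity. Reporter luminescence after 16 h compound exposure was analysed relative to DMSO.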
# [12] = TOX21_PR_LUC_Followup_Antagonist_viability: Viability Assessment in the Tox21 HEK293 Progesterone Receptor (PR) Antagonism Luciferase Follow-Up Assay (AID 2283940)
# Summary of the method: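 Read-out: CellTiter-Glo ATP luminescence, loss of signal taken as reduced viability. Cells: HEK293-PR-A-luc, 3,000/well, 5 h settling, then 16 h compound exposure at 37C, 0% CO2.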
# [13] = TOX21_PR_LUC_Followup_Agonist_viability: Viability Assessment in the Tox21 HEK293 Progesterone Receptor (PR) Agonism Luciferase Follow-Up Assay (AID 2283941);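 also: loss of signal means cytotoxicity so actives lower viability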
# Summary of the method: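 Cytotoxicity counter-screen: ATP content by CellTiter-Glo luminescence, loss of signal = reduced viability. HEK293-PR-A-luc, 3,000 cells/well, compound exposure 16 h, 37C.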
structure (smiles),measurement,setting,value
O=C1NC(=O)c2ccc3c4ccc5c6c(ccc(c7ccc1c2c73)c64)C(=O)NC5=O,outcome,[1],inactive
same,outcome,[2],inactive
same,outcome,[3],inactive
same,outcome,[4],inactive
same,outcome,[5],inactive
C[C@@H]1CC(=O)NN=C1c1ccc(NN=C(C#N)C#N)cc1,outcome,[6],inactive
same,AC50,[7],17.3 µM (active)
same,outcome,[8],inactive
same,outcome,[9],inactive
same,outcome,[10],inactive
same,AC50,[11],3.22 µM (active)
same,outcome,[12],inactive
same,outcome,[13],inactive
CCC(=O)O[C@]1(C(=O)COC)[C@@H](C)C[C@H]2[C@@H]3CCC4=CC(=O)C=C[C@]4(C)C3(F)[C@@H](O)C[C@@]21C (stereo partly specified),AC50,[6],0.468 µM (active)
same,outcome,[7],inactive
same,outcome,[8],inactive
same,outcome,[9],inactive
same,AC50,[10],0.0067 µM (active)
same,outcome,[11],inactive
same,outcome,[12],inactive
same,outcome,[13],inactive
C/C=C(/C(=C/C)c1ccc(OC(C)=O)cc1)c1ccc(OC(C)=O)cc1,outcome,[6],inactive
same,AC50,[7],9.64 µM (active)
same,outcome,[8],inactive
same,outcome,[9],inactive
same,outcome,[10],inactive
same,AC50,[11],14.7 µM (active)
same,outcome,[12],inactive
CC(=O)O[C@H]1CC[C@@]2(C)C(=CC[C@@H]3[C@@H]2CC[C@]2(C)C(C(C)=O)=CC[C@@H]32)C1,outcome,[6],inactive
same,AC50,[7],10 µM (active)
same,outcome,[8],inactive
same,outcome,[9],inactive
same,outcome,[10],inactive
same,AC50,[11],9.14 µM (active)
same,outcome,[12],inactive
same,outcome,[13],inactive
